Assay outcomes from PubChem BioAssay.
TIM10 inh – inhibits growth of TIM10 yeast strain. S. cerevisiae TIM10 strain growth, BacTiter-Glo luminescence, 24 h. inhibition, % at 10 µM. 330,000 compounds, 1.4% hits. AID 463195;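 active = inhibition of 40% or more at the single tested concentration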;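 also: wild-type TIM10 isogenic control strain grown at permissive 25 °C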
tim10-1 inh – growth inhibitors of tim10-1 mutant yeast | S. cerevisiae tim10-1 ts strain growth, BacTiter-Glo, 24 h | 330,000 compounds, 2.2% hits | inhibition, % at 20 µM | AID 463190;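 active = inhibition of at least 40%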;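 also: mutant grown at 25 °C; 0% = DMSO wells with yeast and 100% = wells holding no yeast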
tim23-1 inh – growth inhibitors of tim23-1 mutant yeast; S. cerevisiae tim23-1 growth, BacTiter-Glo luminescence, 24 h; inhibition, % at 20 µM; 330,000 compounds, 1.3% hits;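 active = growth inhibition of the mutant yeast at or above 50%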;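 also: temperature-sensitive mutant grown at 25 °C; plate controls were DMSO-treated mutant yeast for no effect and medium wells lacking yeast for full effect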
NALP3 yeast inh – blocks the NALP3 inflammasome reconstituted in yeast | Yeast reconstituted NLRP3/ASC/caspase-1, beta-gal luminescence, 24 h | inhibition, % at 10 µM | 330,000 compounds, 0.39% hits | AID 2825;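 active = inhibition of 50% or more; inactive = inhibition below 50%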;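 also: plate controls were induced DMSO wells for no effect and uninduced yeast grown without galactose for full effect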
PfHsp90 yeast 2 – reduces growth (ATP signal) of yeast expressing P. falciparum Hsp90. S. cerevisiae expressing PfHsp90, BacTiter-Glo ATP, 48 h; yeast lacking PDR1 and PDR3 efflux regulators. inhibition, % at 9.4 µM. 310,000 compounds, 0.32% hits. AID 504621;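 active = every replicate shows inhibition above about 80%, whatever the replicate mean, limit read from the data; inconclusive = mean inhibition reaches the set limit but some replicate falls short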;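 also: 0% = DMSO neutral controls and 100% = 20 µM radicicol positive controls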
TIM10 conf – TIM10 yeast growth inhibition, confirmed | shares compounds with TIM10 inh | S. cerevisiae tim10 strain growth, BacTiter-Glo luminescence, 24 h | inhibition, % at 10 µM | 4,600 compounds, 63% hits | AID 463215;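 active = inhibition of yeast growth at or above a set limit in either of two replicates at 10 µM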;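 also: this counterscreen used the strain with wild-type TIM10; 0% = yeast with DMSO and 100% = medium wells lacking yeast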
tim23-1 conf – confirmation of tim23-1 mutant yeast growth inhibitors | inhibition, % at 20 µM | AID 463218 | S. cerevisiae tim23-1 growth, BacTiter-Glo luminescence, 24 h | 4,400 compounds, 83% hits | shares compounds with tim23-1 inh;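 active = inhibition above about 39% in either of two replicate wells at 20 µM, limit read from the data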;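 also: temperature-sensitive tim23-1 mutant grown at 25 °C; 0% = DMSO wells with yeast and 100% = medium wells without yeast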
* = called active by the depositor; ? = inconclusive; nt = not tested or not shown; + = active, no number. Sampled rows, rich in hits. Any-hit rate of the full collection: about 3.7%.

SMILES | TIM10 inh | tim10-1 inh | tim23-1 inh | NALP3 yeast inh | PfHsp90 yeast 2 | TIM10 conf | tim23-1 conf
CC(=O)c1cc2c(cc1NC(=O)c1ccc(C)cc1)OCO2 | 16 | -8 | 13 | 27 | nt | nt | nt
COc1ccc(NC(=O)CCn2cccc2)c(OC)c1 | 8 | 8 | 10 | 34 | -5 | nt | nt
Brc1ccc2ncnc(Nc3cccc4ccccc34)c2c1 | 41* | 28 | 73* | 43 | -43 | 29 | 47*
Cc1cccc(-c2cc3nc4c(c(N5CCOCC5)n3n2)CCCC4)c1 | 14 | 11 | 58* | 26 | 20 | nt | 47*
c1ccc(-n2cnc3cc(NCc4ccco4)ccc32)cc1 | 53* | 25 | 54* | 41 | nt | 39* | 68*
O=C(O)C(Cc1cccs1)c1cccs1 (stereo not drawn) | nt | nt | nt | nt | -1 | nt | nt
O=C(Nc1ccccc1)n1cc(-c2ccccn2)c(N2CCOCC2)n1 | 0 | -1 | 4 | 2 | 19 | nt | nt
O=C(NC(=S)Nc1ccc(S(=O)(=O)N2CCCCC2)cc1)c1cccs1 | -7 | 18 | 2 | 6 | -25 | nt | nt
Oc1ccc(Cl)cc1-c1cc(-c2ccco2)[nH]n1 | 49* | 38 | 72* | 10 | -36 | 38* | 15
CC(C)NC(=S)N/N=C/c1cc(Br)ccc1O | 55* | 39 | 55* | 6 | -41 | -10 | -6
Cc1ccc(CNc2oc(-c3ccco3)nc2C#N)cc1 | 11 | 12 | 33 | 32 | -26 | nt | nt
Oc1c(Br)cc(Br)cc1C=Nc1ccc2c(c1)OCCO2 | 56* | 25 | 84* | 44 | 22 | 34* | 92*
COc1cc(C2Nc3cccc4cccc(c34)N2)ccc1O | 18 | 31 | 41 | 26 | -11 | nt | nt
COc1ccc([C@H]2CC(=O)C=C(c3c(OC)cccc3OC)C2)cc1 | 3 | 16 | 31 | 7 | -5 | nt | nt
O=C(NC1CCS(=O)(=O)C1)c1cccc(Cl)c1 (stereo not drawn) | -2 | 1 | -4 | 11 | nt | nt | nt
COc1ccc(S(=O)(=O)N2CCN(Cc3cccc(OC)c3)CC2)cc1 | 21 | 25 | 55* | 22 | 10 | nt | 43*
CCC(C)Nc1ccc(NC(C)CC)cc1 (stereo not drawn) | 61* | 38 | 80* | 5 | + | 69* | 82*
Cc1ccc(-n2sc3ccccc3c2=O)cc1 | 65* | 36 | 59* | -10 | -124 | 1 | 56*
O=C(NCC(O)c1ccc2ccccc2c1)c1c(F)cccc1F (stereo not drawn) | 5 | 8 | 13 | 0 | -21 | nt | nt
CC1=CC(=O)C=C(C)C1=NOC(=O)c1cccc([N+](=O)[O-])c1 | -1 | 17 | 2 | 2 | nt | nt | nt
S=C(Sc1ccc(Cl)cc1)Sc1ccc(Cl)cc1 | 47* | 28 | 73* | 40 | nt | 42* | 77*
C=CCN(CC=C)C(=S)NC(=O)c1ccc(OC)c(Br)c1 | 25 | 14 | 45 | 22 | -55 | nt | nt
O=C1CCc2ccccc2N1 | -14 | 12 | -3 | -1 | -5 | nt | nt
Cc1cccc2cc(/C=C/C(=O)c3ccco3)c(Cl)nc12 | 43* | 30 | 50* | 30 | nt | 10 | 52*
COc1ccc(C/C(N)=N/OC(=O)CCc2ccccc2)cc1 | 71* | 23 | 72* | 18 | -21 | 83* | 78*
SMILES | TIM10 inh | tim10-1 inh | tim23-1 inh | NALP3 yeast inh | PfHsp90 yeast 2 | TIM10 conf | tim23-1 conf
Oc1ccc(Cl)cc1/C=C/c1ccc2cccc(O)c2n1 | 64* | 35 | 58* | 9 | 105* | 63* | 16
CCOC(=O)c1c[nH]c2c([N+](=O)[O-])cc(OC)cc2c1=O | nt | nt | nt | nt | 20 | nt | nt
CCCC(=O)NC(=S)Nc1cccc(NC(=O)c2ccccc2Cl)c1 | 45* | 36 | 53* | -2 | 2 | 39* | 44*
CCc1nc(N)nc(N)c1-c1ccc(N(C)Cc2ccccc2)c([N+](=O)[O-])c1 | nt | nt | nt | nt | 0 | nt | nt
O=C(O)C(=Cc1ccccc1)Cc1ccccc1 | nt | nt | nt | nt | -1 | nt | nt
CCOC(=O)c1cnc(-n2nc(C)cc2C)nc1NC1CCCC1 | 45* | 39 | 52* | 30 | -35 | 51* | 44*
CCNc1nc(N)nc(-c2cc(Cl)ccc2O)n1 | 50* | 34 | 56* | 21 | 52 | -9 | 37
CC1CCCN(S(=O)(=O)c2ccc(S(=O)(=O)N3CCCC3)cc2)C1 (stereo not drawn) | 6 | -26 | -10 | 6 | -4 | nt | nt
COc1ccccc1C/C(N)=N/OC(=O)c1ccc2c(c1)OCO2 | 71* | 24 | 72* | 9 | -18 | 80* | 77*
COCCN(CC(=O)Nc1cccc(C)c1C)C(=O)Cn1c(=O)cnc2ccccc21 | 9 | 1 | -5 | 16 | 22 | nt | nt
COc1ccc(NS(=O)(=O)c2ccc(N3CCCC3)c(NC(=S)Nc3cccc(S(=O)(=O)N(C)C)c3)c2)cc1 | 27 | 23 | 52* | 9 | nt | nt | 78*
O=C(Nc1nc2ccccc2s1)C1CCCN1S(=O)(=O)c1ccc(Cl)cc1 (stereo not drawn) | 7 | 40 | 55* | 14 | nt | nt | 50*
C=CCSC(=C(C#N)C#N)c1cc2c([nH]1)CCCC2 | 41* | 29 | 52* | 34 | -26 | 23 | 62*
Cc1cccc(C)c1N=Nc1c(C)cc(O)cc1C | 47* | 24 | 63* | 25 | 112* | 65* | -1
CC(C)N1C/C(=C/c2cccnc2)C(=O)/C(=C/c2cccnc2)C1 | nt | nt | nt | nt | 16 | nt | nt
CCOc1ccc(NC(=O)OCCN2CCN(CCc3ccccc3)C(C)C2)cc1 (stereo not drawn) | nt | nt | nt | nt | 3 | nt | nt
CCCc1nnc(NC(=O)C2CCN(C(=O)C3CC(=O)N(c4ccc(C)cc4)C3)CC2)s1 (stereo not drawn) | -9 | 5 | 5 | 17 | 23 | nt | nt
CC[C@]1(c2ccccc2OC)ON(c2ccccc2C(F)(F)F)C1=O | 40* | 25 | 57* | 36 | nt | 69* | 62*
N#C/C(=C\c1cccn1-c1ccccc1)C(=O)NC1CCCCC1 | 30 | 34 | 38 | 17 | 12 | nt | nt
CC1CCN(c2ccc(NC(=O)c3ccc([N+](=O)[O-])o3)cc2)CC1 | 25 | 37 | 56* | 18 | nt | nt | -13
Cc1cc(C)nc(NC(=S)NC(=O)c2ccccc2F)n1 | 12 | 9 | 18 | 7 | nt | nt | nt
C(CCc1nn[nH]n1)CCC1CCCCC1 | nt | nt | nt | nt | -30 | nt | nt
O=C(c1ccco1)N1CCN(c2nc(-c3ccc(F)cc3)cs2)CC1 | 44* | 32 | 82* | 10 | 4 | 17 | 35
Cc1cc2ccccn2c1C(=O)c1ccc(F)cc1 | -7 | -9 | 12 | 48 | 12 | nt | nt
